PAX8 inh HTS: PAX8 transcriptional activity inhibition; actives 1.2% (n = 360,000); AID 652154; RMG-I TPO-luciferase reporter, SteadyGlo, 24 h; inhibition, % at 12.6 µM;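 active means mean replicate inhibition at least 60% with every replicate also reaching 60%; inconclusive means only one of the two criteria is met; inactive means mean below 60% and not all replicates reaching 60%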;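 further: luciferase light reporting Pax8 driven TPO promoter activity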
Shn3 3UTR inh: Schnurri-3 reporter inhibition in Clone20 osteoblasts. Clone20 osteoblast Shn3 3'UTR firefly luciferase, 24 h. inhibition, % at 12.5 µM. actives 0.52% (n = 360,000). AID 588674;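 active means mean inhibition of at least 75% with every replicate also reaching 75%; inconclusive means mean inhibition at least 75% but some replicate below; inactive means mean inhibition below 75%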
KKLEB tox: reduces viability of KKLEB cystic fibrosis airway cells; KKLEB CF airway cells viability, ATPlite luminescence, overnight; hits give low values; cells stimulated with P. aeruginosa culture filtrate; activity change (cytotoxicity), % at 5 µM; actives 0.36% (n = 360,000);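 active means corrected activity change at or below -50% at 5 µM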
LGR2 antag: Drosophila LGR2 receptor signaling inhibition. inhibition, % at 9.99 µM. HEK293 LGR2, CRE-luciferase, bursicon-stimulated, 4 h. actives 0.35% (n = 380,000);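 active means drop in luminescence signal, shown as inhibition above about 50% in the replicate tests, limit read from the data, passing the limit was not always enough; inconclusive means probably only some replicates passing the limit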;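 further: agonist challenge used bursicon conditioned medium at about half maximal strength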
EWS-Fli block: blocks EWS/Fli oncoprotein-driven transcription. A673 NR0B1-luciferase reporter, viability-normalised. inhibition, % at 12.6 µM. actives 0.67% (n = 350,000);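 active means mean inhibition of at least 50% after viability correction, with every replicate also passing that limit; inconclusive means mean reaches 50% but only one of two replicates passes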;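 further: firefly luciferase signal divided by Alamar Blue viability fluorescence both relative to DMSO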
CF NFkB inh: blocks PAF-induced NF-kB reporter in cystic fibrosis cells | inhibition, % at 5 µM | actives 0.86% (n = 360,000) | KKLEB NF-kB-GFP reporter, GFP fluorescence overnight;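 active means at least 50% inhibition at 5 µM, scaled per plate between neutral and stimulator controls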;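 further: PAF is a Pseudomonas aeruginosa culture filtrate used as stimulus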
Numbers stand for hits; - = inactive; ? = inconclusive; . = no result shown; ! = not active in a repeat. Most compounds without a hit are left out; they make up all but 2% or so of the library.

SMILES	PAX8 inh HTS	Shn3 3UTR inh	KKLEB tox	LGR2 antag	EWS-Fli block	CF NFkB inh
O=C(C1CCCCC1)N1C[C@@H]2[C@H](c3ccccc31)[C@H](CO)N2CC1CCOCC1	-	.	.	-	-	.
CO[C@H]1CN(C)C(=O)c2cc(NS(=O)(=O)CC(F)(F)F)ccc2OC[C@H](C)N(CC2CCCCC2)C[C@@H]1C	-	.	.	-	-	.
O=C(Nc1nc2cc3c(cc2s1)OCCO3)c1ccc([N+](=O)[O-])o1	-	-	-	-	.	83
NS(=O)(=O)c1cc(C(=O)O)cc(N2CCCC2)c1Oc1ccccc1	-	-	-	-	-	-
CSc1ncc(Cl)c(C(=O)Nc2nnc(SC)s2)n1	.	-	-	.	.	-
COc1ccc(S(=O)(=O)Nc2ccc3c(c2)C(=O)N([C@@H](C)CO)C[C@H](C)[C@@H](CN(C)Cc2ccc(Cl)c(Cl)c2)OCCCC[C@@H](C)O3)cc1	71	.	.	-	-	.
COCC(=O)N1C[C@@H](C)[C@H](OC)CN(C)C(=O)c2ccc(NC(=O)c3cc(C)on3)cc2OC[C@H]1C	-	.	.	-	-	.
O=C(N/N=C/c1cc(O)ccc1Br)c1cccnc1	72	-	-	-	-	-
Cc1ccc(-c2nc(CSCC(=O)N3CCN(c4ccccn4)CC3)c(C)o2)cc1	-	-	-	-	-	-
C[C@@H]1CN([C@@H](C)CO)C(=O)c2cc(N(C)C)ccc2O[C@@H]1CN(C)Cc1ccc(C(=O)Nc2ccccc2N)cc1	-	.	.	.	82.0	.
O=C(O)c1cccc(COc2ccc3c(c2)CCC3)c1	108.2	-	-	100.8	88.2	-
COC(=O)CCC(=O)NC(=S)Nc1sc(C)c(C)c1C(N)=O	-	-	-	-	.	-
C[C@H](CO)N1C[C@H](C)[C@@H](CN(C)C(=O)Nc2ccnc(N3CCOCC3)c2)OCc2cnnn2CCCC1=O	91!	-	-	-	-	-
C[C@@H]1CN([C@H](C)CO)C(=O)Cc2cc(NS(=O)(=O)c3cccs3)ccc2O[C@@H]1CN(C)Cc1ccncc1	-	.	.	-	-	.
C=CC[C@H](CC(=O)N(CCO)Cc1ccccc1)C(=O)N[C@H](COC(=O)[C@@H](CC=C)Cc1ccc(F)cc1)C(C)(C)C	-	-	-	-	-	-
COc1ccc(O)c(/C=N/Nc2nc(Nc3ccccc3)nc(-n3nc(C)cc3C)n2)c1	.	-	-	.	.	74
O=S(=O)(CC(CN1CCCCC1)N1CCCCC1)c1ccc2ccccc2c1 (centres undefined)	-	-	-59	50	-	97
C[C@@H]1CCCCO[C@@H](CN(C)Cc2ccc(C(F)(F)F)cc2)[C@@H](C)CN([C@H](C)CO)C(=O)c2cc(NC(=O)Nc3ccc4c(c3)OCO4)ccc2O1	-	.	.	-	-	.
Cc1ccc(N/C(N)=N/c2nc(CSc3nnc(C)s3)cc(=O)[nH]2)c(C)c1	-	-	-	-	69	-
C[C@@H](NC(=O)C[C@H]1CC[C@@H](NC(=O)CN2CCOCC2)[C@@H](CO)O1)c1ccccc1	-	.	.	-	-	.
COc1ccc(NC(=O)COc2ccc(/C=C/c3cc[n+](C)cc3)cc2OC)cc1	-	-	-	-	-	-
CSc1nnc(NC(=O)c2nc(S(=O)(=O)Cc3ccccc3)ncc2Cl)s1	-	96	-82	-	.	91
Cc1ccccc1/C(=N\S(=O)(=O)c1ccc(Br)cc1)Nc1ccccc1	-	-	-	-	-	-
C[C@H]1CCCCO[C@H](CN(C)C(=O)NC2CCCCC2)[C@@H](C)CN([C@@H](C)CO)C(=O)c2cc(NS(=O)(=O)c3ccc(Cl)cc3)ccc2O1	71.2	.	.	-	-	.
CCC(=O)N1[C@@H]2Cn3c(cccc3=O)[C@H]1[C@@H](C(=O)N1CCCCC1)[C@@H]2CO	-	.	.	-	-	.
SMILES	PAX8 inh HTS	Shn3 3UTR inh	KKLEB tox	LGR2 antag	EWS-Fli block	CF NFkB inh
C[C@@H]1CN([C@@H](C)CO)C(=O)c2cc(NC(=O)NC3CCCCC3)ccc2O[C@@H](C)CCCCO[C@H]1CN(C)Cc1ccc(C(F)(F)F)cc1	78	.	.	-	-	.
C[C@H](CO)N1C[C@H](C)[C@H](CN(C)Cc2ccc(C(=O)O)cc2)OCCCC[C@H](C)Oc2ccc(NC(=O)c3ccncc3)cc2C1=O	-	.	.	-	-	.
C[C@@H]1CCCCO[C@H](CN(C)C(=O)Nc2cccc3ccccc23)[C@H](C)CN([C@@H](C)CO)C(=O)c2cc(NS(=O)(=O)c3ccc(Cl)cc3)ccc2O1	76	.	.	-	-	.
C[C@@H]1CCCCO[C@H](CN(C)C(=O)Nc2ccc(C(F)(F)F)cc2)[C@H](C)CN([C@@H](C)CO)C(=O)c2cc(NC(=O)CCC(F)(F)F)ccc2O1	-	.	.	-	-	.
COc1ccccc1S(=O)(=O)N(C)C[C@H]1OCc2ccccc2-c2c(n(C)c3ccccc23)C(=O)N([C@H](C)CO)C[C@@H]1C	61.9	.	.	-	-	.
C[C@H](CO)N1C[C@H](C)[C@@H](CN(C)Cc2ccccc2)OCCCC[C@H](C)Oc2ccc(NC(=O)Nc3ccc(C(F)(F)F)cc3)cc2C1=O	95	.	.	-	-	.

Compound activity (PubChem BioAssay)
